# Measured values from the OligoGym collection.
# Target: SLC44A2
# Test: pooled miR-30 sensor sort-seq; sequence = guide strand
# Details: shRNA
# Also: reference of the scale not given here.
row,Sequence,sensor-assay potency score (higher = more potent)
1,TACTTGTTTCTCGCAGTCTGGA,-0.0969
2,TTGTTGGTCTTGTTCAAGGGTT,-0.803
3,TGTAGCAGTGAAATATTCCGTA,0.424
4,TTTGATGAGTGCAATCGCGATG,-0.724
5,TATAGTACTCAAAGTCCCGGGA,-0.338
6,TTACTTGTTTCTCGCAGTCTGG,-0.794
7,TCAGACACAAACACCGTCCTTC,0.677
8,TCTTTGATGAGTGCAATCGCGA,-1.09
9,TAATCCAGTACCAAGAGACGGT,0.196
10,TTATAGACCGCTTCGTTGGAAG,-0.973
11,TTATAGTACTCAAAGTCCCGGG,0.0732

# Target: SLC45A3
# Test: as above
# Details: shRNA
row,Sequence,sensor-assay potency score (higher = more potent)
1,AAGGTCATGAGTGCCATCCAGC,-1.03
2,TAGGCAGTGACAGACTGGCTGA,-0.555
3,TTTGGGCAGGAACACCTGCTTC,-1.54
4,AAAGGTTAGCAGGTTGACCAGC,-0.476
5,TAAAACAGCGTGAAGGTCATGA,0.302
6,TTCATCATAGTGTCTCCGGGCC,0.0522
7,TAGGTGTGTCTCAACTAGGAGG,-0.961
8,AAATCCGTGTAAAACAGCGTGA,-0.511
9,TCTTGTCAAATACTACCTGTGT,-0.281
10,TAGCAGGTTGACCAGCAAGAGC,-1.81
11,TAGCTGTTAACCCTGAGCCTGG,-0.971
12,TGAACTTCTCCTCTACCCCCAC,-0.547
